From PubChem BioAssay
Shown are actives, neighbours in structure and some others; about 5.9% of the full set was active somewhere.
DAX1 inh = inhibits human nuclear receptor DAX1; P51843; HEK293 Gal4-DAX1 luciferase reporter, luminescence; inhibition, % at 6.75 µM; 340,000 tested, 0.99% active;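 active = inhibition above the mean over all tested compounds plus 3 SD, cut at about 4.2% in these data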;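 note: 0% = DAX1-transfected cells with DMSO and 100% = empty-vector control cells with DMSO; inhibition shows as a rise in luminescence from relieved DAX1 repression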
GAA850 FXN act = activators of GAA850 frataxin (FXN) promoter; HEK293 lucGAA850 FXN promoter luciferase reporter, 24 h; percent of 10 µM SAHA response; activation, % at 6 µM; 360,000 tested, 0.56% active;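 active = activation above the average of all compounds screened plus 3 SD, cutoff fixed separately per campaign, cut at about 7.5% in these data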;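 note: 0% = DMSO wells and 100% = 10 µM SAHA wells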
HSF1 inhib = HSF1 inhibition | NIH3T3-HGL HSE-luciferase, MG132-induced, luminescence 8 h; active compounds read low | activity change, negative = inhibition, % at 7.5 µM (by protocol) | 300,000 tested, 0.77% active | AID 2098;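 active = more than half of replicate wells show activity change below -50%, luminescence cut by over half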;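 note: luciferase reports HSF-1 transcriptional activity via heat shock element; 0% = median of DMSO wells and -100% = zero luminescence signal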
AHR activator = activates the human aryl hydrocarbon receptor | AID 2796 | 320,000 tested, 2.5% active | P35869 | activation, % at 5 µM | AHR-responsive luciferase reporter cells, luminescence; in the data active = activation above about 47%;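 note: 0% = vehicle wells and 100% = reference agonist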
HSP90 refold inh = HSP90 refolding inhibition in rabbit reticulocyte lysate; 290,000 tested, 0.91% active; AID 1789; inhibition, % at 5.6 µM; luciferase refolding luminescence, 3 h;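 active = inhibition above the screen-wide mean plus 3 SD, computed separately per campaign, cut at about 16% in these data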;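 note: 0% = DMSO wells and 100% = 60 µM geldanamycin wells; inhibitors lower the luminescence because luciferase stays unfolded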
HSF-1 act = increases HSF-1 driven luciferase reporter signal; NIH3T3-HGL HSF-1 luciferase reporter, MG132, 8 h; 100% = twice DMSO control signal; 300,000 tested, 1.7% active; AID 504408; activation, % at 9 µM;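 active = mean replicate activation of at least 50% with a set share of replicates each reaching 50%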;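 note: 0% = median of the neutral control wells and 100% = twice that signal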
* hit, by the source's call; ? = inconclusive; / = no result shown.

SMILES	DAX1 inh	GAA850 FXN act	HSF1 inhib	AHR activator	HSP90 refold inh	HSF-1 act
Clc1ccc(-c2nnc(-c3ccccc3)c(-c3c[nH]c4ccccc34)n2)cc1	0.2	3.8	-4.5	50.8*	2.5	-20.1
COc1cc(N=Nc2cccc(S(N)(=O)=O)c2)c2ccccc2c1N	2.9	-0.7	-1.9	56.8*	5.3	-26.5
Cc1cc(C(=O)Nc2ccon2)ccc1[N+](=O)[O-]	/	0.9	6.7	1.7	/	11.0
CC(C)(C)NC(=O)c1ccc2c(c1)N(CC(=O)N1CCCCC1)C(=O)C(C)(C)O2	-0.1	4.7	26.5	1.7	3.6	65.9*
CC1(C(=O)O)CCCN(C(=O)c2ccc3c(c2)C(C)(C)CCC3(C)C)C1 (stereo unspecified)	/	0.9	/	/	/	/
Cc1cccc(CN(C(=S)Nc2c(C)cccc2C)c2cccnc2)c1	0.3	0.0	14.8	4.3	0.2	?
COc1ccc(NC(=O)c2oc3ccccc3c2NC(=O)C2CC2)cc1	0.9	1.8	-11.6	72.1*	-1.6	-10.3
Cc1ccc(/C=C\c2nccc3c2[nH]c2ccccc23)cc1	2.1	5.6	17.2	51.2*	3.2	11.8
O=C(Nc1ccccn1)c1ccc(C(=O)Nc2ccccn2)cc1	0.2	-0.5	1.4	2.2	-7.4	25.9
CCNC(=O)NC(=O)CSc1ccc(S(=O)(=O)N(C)C2CCCCC2)cn1	-0.4	-1.0	/	-0.4	/	/
O=C(Cn1cnc([N+](=O)[O-])n1)N/N=C/c1cccc2ccccc12	0.8	-0.4	4.9	21.5	-2.4	16.3
CCc1ccc2c(c1)[C@H]1OCC[C@H]1[C@@H](c1cccs1)N2	-1.2	-5.5	44.9	78.4*	2.7	69.4*
CC(=O)Oc1ccc(-c2nc3ccccc3c(=O)o2)cc1	1.0	-0.6	-7.0	-1.5	3.0	7.8
Cc1ccc(N2C(=O)c3cccc4cccc(c34)C2=O)cc1	0.1	2.0	-2.5	5.4	0.1	-3.3
CCN(CC)CCNc1nc2ccccc2n1C	0.8	0.2	15.0	2.9	-2.6	56.6*
COc1ccccc1/C=C/C(=O)c1ccc(NC(C)=O)cc1	-2.8	-0.4	-6.6	12.2	5.5	7.8
COc1ccc(N2C(=O)NC(NS(=O)(=O)c3ccc(NC(C)=O)cc3)(C(F)(F)F)C2=O)cc1 (stereo unspecified)	-0.4	-0.8	0.3	-3.3	2.2	-2.1
O=C(O)c1cccc(NC(=S)N/N=C/c2cccnc2)c1	-1.2	2.4	-59.6*	3.6	-1.7	-62.1
C[C@@H]1CN([C@@H](C)CO)C(=O)CCCn2nncc2CO[C@@H]1CN(C)C(=O)c1cc(-c2ccccc2)on1	1.3	-2.3	/	/	/	/
NS(=O)(=O)c1ccc(NC(=O)CCC(=O)O)cc1	/	0.2	/	/	/	/
Cn1cc(S(=O)(=O)CC(=O)Nc2ccc3c(c2)OCCO3)c2ccccc21	-0.7	0.0	-7.6	7.0	-0.5	0.6
COC(=O)c1ccccc1NC(=O)C1CCN(c2ncnc3c2nc2n3CCCCC2)CC1	4.8*	1.9	-2.9	1.3	-1.6	-10.5
Cc1ccc(N(C)S(=O)(=O)c2cccc(C(=O)NCCCN3CCCC3=O)c2)cc1	-0.1	-0.3	/	3.8	/	/
CCN(CC)CCNC(=O)c1cc2c(-c3ccc(Cl)cc3)nn(C)c2s1	2.3	-1.0	-0.1	52.9*	-1.7	14.4
O=C(c1ccc(F)cc1)N1CCN(Cc2ccccc2)CC1	0.5	-1.0	-3.0	-0.6	0.6	-7.2
SMILES	DAX1 inh	GAA850 FXN act	HSF1 inhib	AHR activator	HSP90 refold inh	HSF-1 act
O=C(Nc1nc2ccccc2[nH]1)c1cccc([N+](=O)[O-])c1	0.8	7.2	38.5	50.2*	2.9	44.9
CC(=O)NCCc1ccc(C(=O)CSc2nnc(C3CC3)n2C2CC2)cc1	0.7	-1.6	/	1.6	/	/
O=C(/C=C/c1ccco1)Nc1ccc2c(c1)OCO2	2.3	4.5	22.0	71.7*	4.7	16.6
CC1CN(C(=O)Nc2ccc3c(c2)OCO3)CC(C)O1 (stereo unspecified)	2.9	-1.2	-4.4	51.9*	4.6	1.1
CCn1c2ccccc2c2cc(NC(=O)COc3ccccc3OC)ccc21	-1.2	-3.8	-1.8	62.3*	4.2	-0.2
Cc1cc(C)n(-c2nc3ccccc3nc2N2CCC(C)CC2)n1	-0.1	-2.3	-0.2	5.1	1.7	13.1
